# The entries come from a sample that favours hits as a whole.
# Rango complex inh: Rango-importin beta binding inhibition | Potency, µM (doses to about 92.2 µM), for the others: at the top dose inhibition of complex formation | 340,000 compounds, 0.031% hits | Rango CFP/YFP FRET sensor + importin beta, 45 min | Q14974 | AID 540263; calls by dose curve;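 also: potency is read from the fitted curve at half-maximal effect; 0% = DMSO wells and 100% = buffer wells lacking importin beta; nearly all actives have a fitted effect of over 15% in size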
# Target sequence (Q14974 whole entry, looked up): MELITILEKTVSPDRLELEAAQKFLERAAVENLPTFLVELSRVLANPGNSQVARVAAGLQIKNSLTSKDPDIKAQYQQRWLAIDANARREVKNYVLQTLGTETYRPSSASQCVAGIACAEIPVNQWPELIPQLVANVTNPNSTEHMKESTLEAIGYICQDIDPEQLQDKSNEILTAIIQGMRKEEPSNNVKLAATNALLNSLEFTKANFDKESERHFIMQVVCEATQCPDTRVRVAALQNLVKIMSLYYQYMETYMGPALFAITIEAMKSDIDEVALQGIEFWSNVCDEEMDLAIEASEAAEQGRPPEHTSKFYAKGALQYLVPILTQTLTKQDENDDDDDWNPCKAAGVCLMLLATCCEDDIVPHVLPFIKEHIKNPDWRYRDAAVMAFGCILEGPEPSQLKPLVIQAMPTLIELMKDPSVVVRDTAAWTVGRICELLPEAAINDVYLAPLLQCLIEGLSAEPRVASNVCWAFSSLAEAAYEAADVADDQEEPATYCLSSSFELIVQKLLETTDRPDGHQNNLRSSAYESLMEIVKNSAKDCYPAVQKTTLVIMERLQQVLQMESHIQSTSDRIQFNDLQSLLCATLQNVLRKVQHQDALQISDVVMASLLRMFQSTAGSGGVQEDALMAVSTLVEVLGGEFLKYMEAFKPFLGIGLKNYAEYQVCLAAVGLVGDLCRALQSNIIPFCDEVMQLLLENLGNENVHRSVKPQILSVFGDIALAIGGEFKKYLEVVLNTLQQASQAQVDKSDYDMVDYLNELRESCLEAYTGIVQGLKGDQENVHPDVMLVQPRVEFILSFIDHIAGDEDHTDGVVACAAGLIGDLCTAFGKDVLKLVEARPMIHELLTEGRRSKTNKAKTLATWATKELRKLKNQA
#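 FRET biosensor (snurportin 1 IBB flanked by EYFP and cerulean), 50 nM, with compound 5 min, then 0.125 microM importin beta in PBS, 1 mM DTT, 0.02% Tween-20, 0.1% BSA. CFP/YFP ratio read after 45 min at room temperature; pre-read flags interference.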
# MBNL1-CUG inh: MBNL1-poly(CUG) RNA binding inhibition. Q9NR56. TR-FRET MBNL1-His/biotin-(CUG)12 binding, 665/545 ratio. Potency, µM (titrated, usually from 57.5 µM), inactives show at the highest dose activity change, negative = inhibition, hits mostly inhibitors. 280,000 compounds, 0.036% hits; active = well fitted inhibition curve with a large enough effect in the signal ratio, with a control signal flat, not every such curve was filed as active; inconclusive = small, poorly fitted or top-dose-only effect, or effect the other way, or a change in a side signal; inactive = no such curve, though single readings can be large or run the other way; the % refers to the signal ratio; also: potency is read from the fitted curve at half-maximal effect; % is scaled to controls: 0 for no effect and ±100 for the full control effect
#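 Ratiometric TR-FRET (665 over 545 nm, excitation 340 nm) tracks disruption of MBNL1-His/biotin-(CUG)12 complex after 60 min at room temperature, with compounds at 92 nM to 58 uM final.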
# ClpP mod: qHTS Assay for Activators of ClpP | ATP-dependent Clp protease proteolytic subunit (Bacillus subtilis (strain 168)), P80244 | purified B. subtilis ClpP, FRET peptide cleavage, 20 min | Potency, µM (series often up to 57.5 µM), inactives show top-dose activity change, negative = active | 340,000 compounds, 1.9% hits | AID 651965, 2013; active = well fitted falling curve with a large enough effect; inconclusive = small, poorly fitted or top-dose-only effect; inactive = no such curve, though single readings can be large or run the other way; also: potency is read from the fitted curve at half-maximal effect; the source files actives as falling curves though it sought activators and does not explain the sign; nearly all actives have a fitted effect of over 65% in size
#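 ClpP 10 microg/mL final, pH 8 Tris/KCl buffer with BSA, glycerol, Tween-20; compound pinned in; FRET-FV substrate; RT 20 min; Ex320/Em430; ΔFRET vs ADEP 5.8 microM, DMSO, no enzyme.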
# CBFb RUNX1 block: blocks binding between human CBF-beta and RUNX1. 230,000 tested, under 10 active. Potency, µM (doses to about 59.8 µM), for inactives: at the top dose activity, negative = inhibition, most hits filed as inhibitors. AlphaScreen CBFb-His/RUNX1-biotin binding, biochemical. AID 1477; also: % of control where 0% means no effect
#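 CBFb-His/RUNX1-biotin, 30 nM each, preincubated 20 min RT; compound 15 min RT; Ni + streptavidin beads 50 ng each, 90 min RT; AlphaScreen read.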
# Rango release inh: prevents RanGTP from dissociating the Rango-importin beta complex; O95149+P62826; Biochemical FRET Rango-importin beta, RanGTP-induced dissociation; Potency, µM (highest dose often 46.1 µM), inactives show at the top dose activity change, negative = inhibition; 340,000 compounds, 0.071% hits; calls by dose curve; also: potency is read from the fitted curve at half-maximal effect; % of control where 0% means no effect; nearly all actives have a fitted effect of over 45% in size
#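 Quantitative HTS using a FRET biosensor: 0.1 uM Rango, 0.25 uM importin beta, 0.6 uM Ran, 2 mM GTP, 0.2 uM RCC1 final, PBS with DTT, Tween-20 and BSA. Post-read taken 45 min after Ran addition.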
# MBNL1 TRFRET: confirmation of inhibitors of human MBNL1-poly(CUG) RNA binding; shares compounds with MBNL1-CUG inh; TR-FRET MBNL1-His / biotin-(CUG)12 binding, 60 min; Potency, µM (doses to about 57.6 µM), inactives show top-dose activity change, negative = inhibition, most hits filed as inhibitors; 140 compounds, 50% hits
# MBNL1 AlphaScrn: blocks MBNL1 binding to (CUG)12 RNA in AlphaScreen; 140 compounds, 30% hits; AlphaScreen MBNL1-His / biotin-(CUG)12 binding; shares compounds with MBNL1-CUG inh; Potency, µM (top dose mostly 57.7 µM), for the others: at the top dose activity, negative = inhibition, usual class: inhibitors
# MBNL1 HTRF CS: counter-screen for MBNL1-poly(CUG) RNA binding inhibitors | shares compounds with MBNL1-CUG inh | His-Menin/biotin-MLL peptide TR-FRET counterscreen | 120 compounds, 20% hits | Potency, µM (highest dose often 57.6 µM), without a hit: at the top dose activity, negative = inhibition, actives largely listed as inhibitors | AID 651843
# * hit, by the source's call; u = inconclusive; x = no result given; ! = repeats disagree; [ ] = another dose, or the depositor's remark. Unless noted, calls follow the shape of the dose curve; as a rule, active = well fitted curve in the direction sought with a large enough effect; inconclusive = small, poorly fitted or top-dose-only effect, or another doubt; inactive = no such curve, though single readings can be large; an effect the other way counts as inactive or inconclusive.
SMILES,Rango complex inh,MBNL1-CUG inh,ClpP mod,CBFb RUNX1 block,Rango release inh,others
COc1ccc(Cc2n[nH]c(=S)n2NC(=O)Nc2ccc(Cl)c(Cl)c2)cc1,-1%,14µM*,0%,-3%,0%,MBNL1 TRFRET=10µM*;MBNL1 AlphaScrn=-28%;MBNL1 HTRF CS=41µM*
Cc1ccc(C(=O)NCCN2C3=NC[C@H](C(C)C)N3C[C@H]2Cc2ccc(O)cc2)cc1Br,0%,40µM*,-1%,6%,7%,MBNL1 TRFRET=41µM*;MBNL1 AlphaScrn=u;MBNL1 HTRF CS=-26%
CC(C)NC(=O)CCSc1nc(-c2ccc3c(c2)OCO3)cc(C(F)(F)F)n1,x,x,4%,x,x,
CCn1cc2c(n1)-c1c(oc(C(=O)Nc3ccc(Br)cc3F)c1C)CC2,x,x,-14%,x,x,
CCOC(=O)C(C)NC(=O)c1cc2c(=O)[nH]c3ccc(C)cc3c2s1 (stereo unspecified),x,x,4%,x,x,
Cn1cnc(S(=O)(=O)N2CCCCC2c2cc(C(=O)NCc3ccc(Cl)c(Cl)c3)no2)c1 (stereo unspecified),x,x,-13%,x,x,
COc1ccc(CCNC(=O)C2CC(=O)N(c3ccc(C)cc3)C2)cc1OC (stereo unspecified),0%,-4%,x,x,1%,MBNL1 TRFRET=u;MBNL1 AlphaScrn=-8%;MBNL1 HTRF CS=1%
O=C(Nc1ccc(Cl)c(Cl)c1)Nn1cnnc1,-3%,7.9µM*,x,x,11%,MBNL1 TRFRET=6.5µM*;MBNL1 AlphaScrn=12%;MBNL1 HTRF CS=33µM*
COC(=O)CCC(=O)OC1(C)C(=O)C2=CN(c3ccccc3)C(c3ccc(OC)cc3)=CC2=C(Br)C1=O (stereo unspecified),u,x,-1%,-6%[13.1 µM],16µM*,
Cc1cc2c(c(=O)n1CCN(C)C)C(c1ccccc1Br)C(C#N)=C(N)O2 (stereo unspecified),0%,10µM*,0%,2%,-8%,MBNL1 TRFRET=13µM*;MBNL1 AlphaScrn=-7%;MBNL1 HTRF CS=26µM*
CCN(CC)CCCN(Cc1cc2cc3c(cc2[nH]c1=O)OCCO3)C(=O)Nc1ccc(F)cc1,-1%,-26%,28µM*,u,12%,
COC(=O)NCc1cc2cc(Cl)ccc2[nH]1,0%,40µM*,0%,9%,-9%,MBNL1 TRFRET=-12%;MBNL1 AlphaScrn=-16%;MBNL1 HTRF CS=1%
Cc1ccc(S(=O)(=O)Nc2ccccc2C(=O)N2CCOCC2)cc1,-1%,0%,0%,x,-20%,
COc1cccc(-c2cc3nc(-c4ccccc4)cc(N4CCN(C(=O)c5ccoc5)CC4)n3n2)c1,x,x,4%,x,x,
O=C(N/N=C1\CCCc2c1[nH]c1ccc(Cl)cc21)c1ccncc1,u,7%,-2%,3%,-27%,
COC(=O)C1=CN(C2CC2)C=C(C(=O)OC)C1c1ccc(C(F)(F)F)cc1,u,-13%,x,7%,u,
CCn1c(=O)c2sccc2n2c(CCCC(=O)N3CCN(c4cc(C)ccc4C)CC3)nnc12,x,x,0%,x,x,
CCC(C)NC(=O)CCCCCn1c(=O)[nH]c2cc(OC)c(OC)cc2c1=O (stereo unspecified),0%,-2%,28µM*,3%,-8%,
O=C(Nc1cccnc1Cl)c1cc(-c2cccc(O)c2)on1,2%,7.1µM*,x,x,2%,MBNL1 TRFRET=13µM*;MBNL1 AlphaScrn=u;MBNL1 HTRF CS=-62%
O=C1C(SCCO)=C(SCCO)C(=O)c2ccccc21,1%,u,2%,-2%,11%,MBNL1 TRFRET=5µM*;MBNL1 AlphaScrn=10µM*
CC(C)CC1Nc2ccc(C(=O)NCCCOC(C)C)cc2NC1=O (stereo unspecified),x,x,-10%,x,x,
Cn1nccc1NC(=O)Nc1cccc(Br)c1,1%,10µM*,1%,x,1%,MBNL1 TRFRET=8.2µM*;MBNL1 AlphaScrn=-5%;MBNL1 HTRF CS=26µM*
Clc1ccc(-c2cn3cccnc3n2)cc1,-2%,9%,92%,0%,7%,
Cc1ccccc1OCc1nc(-c2ccc(NC(=O)c3cccs3)cc2)no1,0%,48%,-17%,13%,-2%,
Cc1nn(CC(=O)Nc2ccccc2F)c(=O)c2c(C)n(-c3ccc(Cl)cc3)nc12,x,x,-4%,x,x,
SMILES,Rango complex inh,MBNL1-CUG inh,ClpP mod,CBFb RUNX1 block,Rango release inh,others
O=C(Nc1ccc(Cl)cc1)c1cnn2c1NC(c1ccccc1)=CC2c1ccccc1 (stereo unspecified),x,x,1%,x,x,
NC(=NCc1ccc2c(c1)OCO2)NC(=O)c1ccccc1,-2%,x,x,5%,1%,MBNL1 TRFRET=13µM*;MBNL1 AlphaScrn=13µM*;MBNL1 HTRF CS=4%
Cc1cc(C(=O)N2CCCC(N3CCN(c4ccccc4C)CC3)C2)no1 (stereo unspecified),x,x,0%,x,x,
Cc1cc(N2CCCCC2)n2ncc(-c3ccc(Cl)cc3)c2n1,7%,-4%,32µM*,u,15%,
Cc1cc(C(F)(F)F)nc(SCC(=O)Nc2cc(C)on2)n1,5%,-7%,0%,8%,2%,
O=C(Cn1c(=O)sc2ccccc21)NCc1ccccn1,0%,3%,-2%,7%,7%,
CC1(C)Cc2c(cnn2-c2ccccc2)-c2c1c1ccccc1n2CC(O)CCl (stereo unspecified),u,-7%,22µM*,-7%,-28%,
CCC(CC)NC(=O)Nc1ccc(F)c(Cl)c1,3%,40µM*,0%,9%,17%,MBNL1 TRFRET=u;MBNL1 AlphaScrn=4%;MBNL1 HTRF CS=-23%
COc1ccc(-c2c3c(=O)n(C)c(=O)n(C)c3cn2-c2ccccc2O)cc1,-1%,-2%,1%,2%,15%,
CCCCC[C@H](O)/C=C/[C@@H]1[C@@H](C/C=C\CCCC(=O)OC)[C@@H](O)C[C@H]1O,2%,x,0%,1%,5%,MBNL1 TRFRET=u;MBNL1 AlphaScrn=10µM*;MBNL1 HTRF CS=2%
CC1=C(C(N)=O)C(c2cccnc2)n2nc(SCc3ccccc3Cl)nc2N1 (stereo unspecified),2%,25µM*,0%,18%,0%,MBNL1 TRFRET=2%;MBNL1 AlphaScrn=-4%;MBNL1 HTRF CS=0%
CCN(C(=O)CSc1nc2ccccc2n1Cc1cc(C)ccc1C)c1ccccc1,x,x,0%,x,x,
CCOc1ccc2[nH]c3c(NCCN(CC)CC)ncnc3c2c1,0%,-10%,1%,x,11%,
C=CCc1c(C)nc2c(OC)cccc2c1Cl,0%,13%,-1%,5%,-10%,
CCOc1ccccc1-n1c(N)c(C(=O)OC)c2nc3ccccc3nc21,x,x,-22%,x,x,
COc1ccc(CC(=O)Oc2ccc(C)cc2Br)cc1OC,2%,16µM*,-3%,x,0%,MBNL1 TRFRET=u;MBNL1 AlphaScrn=5.2µM*;MBNL1 HTRF CS=16µM*
COc1ccc(C(=O)NCc2ccccc2OC)c(OC)c1,-2%,-10%,1%,-7%,6%,
Cc1oc2nc(SCCCC(=O)NCCO)nc(N)c2c1C,3%,20µM*,-1%,-1%,18%,MBNL1 TRFRET=u;MBNL1 AlphaScrn=u;MBNL1 HTRF CS=-3%
COc1ccc(NC(=O)Cn2c(=O)n(CCc3ccccc3)c(=O)c3c4c(sc32)CCCC4)cc1,x,x,0%,x,x,
COC(=O)C1CSC(C(=O)OC)N1C(=O)Nc1ccc(Cl)c(Cl)c1 (stereo unspecified),-1%,2%,1%,12%,-2%,
O=C(Cc1cccs1)NC1CC(=O)N(c2ccc(F)cc2)C1 (stereo unspecified),x,x,-1%,x,x,

# Screening results from PubChem.
